Structures can show the parent of a compound that is named as a salt. ± gives the standard deviation of the averaged measurements.

For test [1], the system named is Saccharomyces cerevisiae BY4741 SeMeCo community. The test can be described thus: mean cell size (pixel area) (pixels); higher = larger cells. The following applies: 10 µM; 24 h; SM minimal medium. The procedure, abridged: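 In this assay, mean cell pixel area per well was obtained from automated confocal images of paraformaldehyde-fixed yeast analysed in Harmony. The cells were a Saccharomyces cerevisiae BY4741 community with four plasmids, each complementing one auxotrophy and carrying a fluorescent marker, grown for 24 h in SM medium with drug at a final 10 µM in 384-well plates. Values are averaged across 3 replicates. Same SeMeCo high-content imaging drug screen: Selleck FDA-approved drugs at 10 µM, 24 h in SM medium, 384-well plates, 3 replicates.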

For test [2] the test system is unchanged. The test can be described thus: z-score of prototroph abundance vs DMSO median; higher = larger share of this subpopulation than in DMSO controls. The settings on record: 10 µM; 24 h; SM minimal medium; subpopulation (auxotrophy): Prototroph. The method, boiled down: (§1)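 Four plasmids, each restoring a single auxotrophy and encoding a distinct fluorescent protein, were carried by a Saccharomyces cerevisiae BY4741 community. After overnight growth to OD600 1.0 and dilution to 0.3, 70 µl per well was grown for 24 h in minimal SM medium on 384-well plates acoustically predosed with library drugs at 10 µM final. Following paraformaldehyde fixation, automated confocal microscopy was used, with single-auxotroph fluorescent strains defining thresholds and autofluorescence correction. Subpopulation abundance was then scored as a z-score against the vehicle-well median.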

For test [3] the test system is unchanged. The experiment in a line: z-score of subpopulation abundance vs DMSO median, subpopulation auxotrophic for M; higher = larger share of this subpopulation than in DMSO controls. The settings on record: 10 µM; 24 h; SM minimal medium; subpopulation (auxotrophy): M. The method, boiled down:
as §1

Test [4] shares this test system. The experiment in a line: z-score of subpopulation abundance vs DMSO median, subpopulation auxotrophic for U; higher = larger share of this subpopulation than in DMSO controls. The settings on record: 10 µM; 24 h; SM minimal medium; subpopulation (auxotrophy): U. The method, boiled down: as §1
The test system is the same in test [5]. The test can be described thus: z-score of subpopulation abundance vs DMSO median, subpopulation auxotrophic for H; higher = larger share of this subpopulation than in DMSO controls. The settings on record: 10 µM; 24 h; SM minimal medium; subpopulation (auxotrophy): H. The method, boiled down:
as §1

Test [6] shares this test system. The test can be described thus: z-score of subpopulation abundance vs DMSO median, subpopulation auxotrophic for LU; higher = larger share of this subpopulation than in DMSO controls. The following applies: 10 µM; 24 h; SM minimal medium; subpopulation (auxotrophy): LU. The method, boiled down: as §1
Test [7] shares this test system. The test can be described thus: z-score of subpopulation abundance vs DMSO median, subpopulation auxotrophic for LM; higher = larger share of this subpopulation than in DMSO controls. The following applies: 10 µM; 24 h; SM minimal medium; subpopulation (auxotrophy): LM. The method, boiled down: as §1
Test [8] shares this test system. The test can be described thus: z-score of subpopulation abundance vs DMSO median, subpopulation auxotrophic for HM; higher = larger share of this subpopulation than in DMSO controls. The following applies: 10 µM; 24 h; SM minimal medium; subpopulation (auxotrophy): HM. The method, boiled down: as §1
Test [9] shares this test system. The experiment in a line: z-score of subpopulation abundance vs DMSO median, subpopulation auxotrophic for HU; higher = larger share of this subpopulation than in DMSO controls. The following applies: 10 µM; 24 h; SM minimal medium; subpopulation (auxotrophy): HU. The method, boiled down: as §1
The test system is the same in test [10]. The test can be described thus: z-score of subpopulation abundance vs DMSO median, subpopulation auxotrophic for UM; higher = larger share of this subpopulation than in DMSO controls. The settings on record: 10 µM; 24 h; SM minimal medium; subpopulation (auxotrophy): UM. The method, boiled down:
as §1

The test system is the same in test [11]. The test can be described thus: z-score of subpopulation abundance vs DMSO median, subpopulation auxotrophic for HL; higher = larger share of this subpopulation than in DMSO controls. The settings on record: 10 µM; 24 h; SM minimal medium; subpopulation (auxotrophy): HL. The method, boiled down: as §1
The test system is the same in test [12]. The experiment in a line: z-score of subpopulation abundance vs DMSO median, subpopulation auxotrophic for HLM; higher = larger share of this subpopulation than in DMSO controls. The settings on record: 10 µM; 24 h; SM minimal medium; subpopulation (auxotrophy): HLM. The procedure, abridged:
as §1

Test [13] shares this test system. The test can be described thus: z-score of subpopulation abundance vs DMSO median, subpopulation auxotrophic for HUM; higher = larger share of this subpopulation than in DMSO controls. The following applies: 10 µM; 24 h; SM minimal medium; subpopulation (auxotrophy): HUM. The method, boiled down:
as §1

The test system is the same in test [14]. The experiment in a line: z-score of subpopulation abundance vs DMSO median, subpopulation auxotrophic for LUM; higher = larger share of this subpopulation than in DMSO controls. The following applies: 10 µM; 24 h; SM minimal medium; subpopulation (auxotrophy): LUM. The method, boiled down:
as §1

Test [15] shares this test system. The experiment in a line: z-score of subpopulation abundance vs DMSO median, subpopulation auxotrophic for HLUM; higher = larger share of this subpopulation than in DMSO controls. The settings on record: 10 µM; 24 h; SM minimal medium; subpopulation (auxotrophy): HLUM. The method, boiled down: as §1
Test [16] has the same test system. The experiment in a line: z-score of subpopulation abundance vs DMSO median, subpopulation auxotrophic for L; higher = larger share of this subpopulation than in DMSO controls. The following applies: 10 µM; 24 h; SM minimal medium; subpopulation (auxotrophy): L. The procedure, abridged:
as §1

Take `CNCC[C@H](Oc1cccc2ccccc12)c1cccs1` [Duloxetine]: in test [1], the mean cell size stood at 12.3 ± 0.34. In addition, in test [2], the “z-score of prototroph abundance” value stood at 0.49. In addition, the “z-score of subpopulation abundance” value in test [3] was 0.27; in [4], -0.4; in [5], -0.81; in [6], -0.71; in [7], -0.49; in [8], 0.1. For the same compound, the “z-score of subpopulation abundance” value in test [9] was -0.4; in test [10], -0.39; in test [11] it was -1.33; in [12], -0.37; in test [13] it was 0.24; in [14] it was -0.47. Moreover, the “z-score of subpopulation abundance” value in test [15] was -0.23.

In turn, `CCOc1cc(N)c(Cl)cc1C(=O)NCC1CN(Cc2ccc(F)cc2)CCO1` (centres undefined) [Mosapride Citrate] returned a mean cell size in [1] of 12.5 ± 0.12. Besides, in [2], the “z-score of prototroph abundance” value was -0.84. Besides, the “z-score of subpopulation abundance” value in test [3] is 0.17; in test [16], 0.92; in test [4] it was 0.31; in [7], -0.05; in test [9], 0.11; in test [10] it was 0.37. The “z-score of subpopulation abundance” value in test [11] came out at 0.35; in [12] it was 0.62; in test [13], 0.97; in [14], 0.54; in [15] it was 1.04.

For `Oc1ccc([C@H]2COc3cc(O)ccc3C2)cc1` [Equol], the mean cell size in test [1] is 12.4 ± 0.17. For the same compound, the “z-score of subpopulation abundance” value in test [3] is 0.37; in [4], -0.12; in test [5], -0.53; in test [6] it was -0.26; in test [7], 0.45; in test [8] it was 0.47. Also, the “z-score of subpopulation abundance” value in [9] is -0.01; in test [10], 0.05; in [11], -0.02; in test [12] it was -0.88; in [13] it was -0.27; in [15] it was 0.35.

In turn, `CO/N=C(\C(=O)N[C@@H]1C(=O)N2C(C(=O)O)=C(COC(N)=O)CS[C@H]12)c1ccco1` [Cefuroxime sodium] came in with a mean cell size in [1] of 12.47 ± 0.073. Further, the “z-score of prototroph abundance” value in [2] worked out at 0.23. The “z-score of subpopulation abundance” value in test [3] was 0.78; in test [4], 0.58; in [5], -1.01; in test [6], -1.06; in test [7], -0.79; in [8] it was -0.58. In addition, the “z-score of subpopulation abundance” value in [9] is -0.93; in [10], 0.13; in test [11] it was -0.76; in [12] it was -1.17; in [14] it was -0.31.

On to `O=C1c2c(O)ccc(O)c2C(=O)c2c(NCCNCCO)ccc(NCCNCCO)c21` [Mitoxantrone 2HCl], for which the mean cell size in test [1] was 12.9 ± 0.15. Also, in test [2], the “z-score of prototroph abundance” value is -2.59. Moreover, the “z-score of subpopulation abundance” value in test [3] was -14; in test [16] it was 5.53; in test [4], -1.69; in [5], 21.2; in test [7], -5.45; in test [8], -7.73. Besides, the “z-score of subpopulation abundance” value in [9] is 26.5; in test [12], -2.5; in test [14] it was -5.01; in test [15] it was -2.13.

Consider `CCCCCCCCN=C(N)NC(N)=NCc1ccc(Cl)c(Cl)c1` [Olanexidine Hydrochloride semihydrate], for which the mean cell size in test [1] amounted to 9.82 ± 0.35. In addition, the “z-score of prototroph abundance” value in [2] is -19.3. For the same compound, the “z-score of subpopulation abundance” value in test [3] was -3.65; in test [16], -3.44; in test [4] it was -3.91; in test [5] it was 4.73; in [6], 2.95; in test [8], 13.8. Also, the “z-score of subpopulation abundance” value in [9] came out at 5.71; in [10], 12.2; in test [14], 21.6; in [15] it was 213.

On to `OC1(c2ccc(Cl)c(C(F)(F)F)c2)CCN(CCCC(c2ccc(F)cc2)c2ccc(F)cc2)CC1` [Penfluridol], for which the mean cell size in [1] was determined as 11.65 ± 0.089. For the same compound, in test [2], the “z-score of prototroph abundance” value is -1.64. For the same compound, the “z-score of subpopulation abundance” value in test [3] stood at 1.3; in [16] it was 0.81; in test [5], 0.09; in [7], 2.64; in test [8], 0.4; in [9], 0.66. The “z-score of subpopulation abundance” value in test [11] was found to be 0.46; in [12], 0.92; in test [13], 0.44; in test [15], 0.27.

`CC(C(=O)O)c1cccc(C(=O)c2ccccc2)c1` (centres undefined) [Ketoprofen] gave a mean cell size in test [1] of 12.4 ± 0.2. For the same compound, the “z-score of prototroph abundance” value in [2] was -0.62. In addition, the “z-score of subpopulation abundance” value in test [3] was -0.04; in test [16] it was 1.73; in test [4], -0.65; in test [5], 0.99; in [6], 0.57; in test [7], 1.24. For the same compound, the “z-score of subpopulation abundance” value in [8] was 0.55; in [9], -0.66; in [10], -0.3; in test [13] it was -0.02; in test [14], 1.22; in test [15], 1.1.

These data come from the supplement of paper PMC8975748.
